# Laboratory results as given in the supplement of paper PMC8975748.
# Counter-ions that a name gives are not always drawn. ± gives the standard deviation of the averaged measurements.
# Columns and labels:
# [1] = tested on: Saccharomyces cerevisiae BY4741 SeMeCo community; assay: mean cell size (pixel area) (pixels); higher = larger cells; settings: 10 µM; 24 h; SM minimal medium
# Summary of the method: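 Drug was acoustically predosed into 384-well plates to a final 10 µM in SM medium, and each well received 70 µl of Saccharomyces cerevisiae BY4741 diluted to OD600 = 0.3 from an overnight preculture at OD600 = 1.0. This four-plasmid fluorescent community carries one fluorescent marker per plasmid, and each plasmid complements one auxotrophy. After 24 h, the cells were fixed with paraformaldehyde and imaged by automated confocal microscopy, and Harmony analysis yielded mean cell pixel area per well. Each value is averaged over 3 replicates. Same SeMeCo high-content imaging drug screen: Selleck FDA-approved drugs at 10 µM, 24 h in SM medium, 384-well plates, 3 replicates.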
# [2] = tested on: Saccharomyces cerevisiae BY4741 SeMeCo community; assay: z-score of prototroph abundance vs DMSO median; higher = larger share of this subpopulation than in DMSO controls; settings: 10 µM; 24 h; SM minimal medium; subpopulation (auxotrophy): Prototroph
# Summary of the method: (§1)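 Automated confocal microscopy of paraformaldehyde-fixed cells was used to follow a Saccharomyces cerevisiae BY4741 community carrying four plasmids, each restoring one auxotrophy and encoding a distinct fluorescent protein. The community was pre-grown overnight to OD600 1.0, diluted to 0.3, and added at 70 µl to 384-well plates acoustically predosed with library drugs (10 µM final) for 24 h of growth in minimal SM medium. Single-auxotroph fluorescent strains set thresholds and autofluorescence correction, and each subpopulation's abundance was scored as a z-score against the vehicle-well median.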
# [3] = tested on: Saccharomyces cerevisiae BY4741 SeMeCo community; assay: z-score of subpopulation abundance vs DMSO median, subpopulation auxotrophic for L; higher = larger share of this subpopulation than in DMSO controls; settings: 10 µM; 24 h; SM minimal medium; subpopulation (auxotrophy): L
# Summary of the method: as §1
# [4] = tested on: Saccharomyces cerevisiae BY4741 SeMeCo community; assay: z-score of subpopulation abundance vs DMSO median, subpopulation auxotrophic for H; higher = larger share of this subpopulation than in DMSO controls; settings: 10 µM; 24 h; SM minimal medium; subpopulation (auxotrophy): H
# Summary of the method: as §1
# [5] = tested on: Saccharomyces cerevisiae BY4741 SeMeCo community; assay: z-score of subpopulation abundance vs DMSO median, subpopulation auxotrophic for LU; higher = larger share of this subpopulation than in DMSO controls; settings: 10 µM; 24 h; SM minimal medium; subpopulation (auxotrophy): LU
# Summary of the method: as §1
# [6] = tested on: Saccharomyces cerevisiae BY4741 SeMeCo community; assay: z-score of subpopulation abundance vs DMSO median, subpopulation auxotrophic for LM; higher = larger share of this subpopulation than in DMSO controls; settings: 10 µM; 24 h; SM minimal medium; subpopulation (auxotrophy): LM
# Summary of the method: as §1
# [7] = tested on: Saccharomyces cerevisiae BY4741 SeMeCo community; assay: z-score of subpopulation abundance vs DMSO median, subpopulation auxotrophic for HM; higher = larger share of this subpopulation than in DMSO controls; settings: 10 µM; 24 h; SM minimal medium; subpopulation (auxotrophy): HM
# Summary of the method: as §1
# [8] = tested on: Saccharomyces cerevisiae BY4741 SeMeCo community; assay: z-score of subpopulation abundance vs DMSO median, subpopulation auxotrophic for HU; higher = larger share of this subpopulation than in DMSO controls; settings: 10 µM; 24 h; SM minimal medium; subpopulation (auxotrophy): HU
# Summary of the method: as §1
# [9] = tested on: Saccharomyces cerevisiae BY4741 SeMeCo community; assay: z-score of subpopulation abundance vs DMSO median, subpopulation auxotrophic for UM; higher = larger share of this subpopulation than in DMSO controls; settings: 10 µM; 24 h; SM minimal medium; subpopulation (auxotrophy): UM
# Summary of the method: as §1
# [10] = tested on: Saccharomyces cerevisiae BY4741 SeMeCo community; assay: z-score of subpopulation abundance vs DMSO median, subpopulation auxotrophic for HL; higher = larger share of this subpopulation than in DMSO controls; settings: 10 µM; 24 h; SM minimal medium; subpopulation (auxotrophy): HL
# Summary of the method: as §1
# [11] = tested on: Saccharomyces cerevisiae BY4741 SeMeCo community; assay: z-score of subpopulation abundance vs DMSO median, subpopulation auxotrophic for HLU; higher = larger share of this subpopulation than in DMSO controls; settings: 10 µM; 24 h; SM minimal medium; subpopulation (auxotrophy): HLU
# Summary of the method: as §1
# [12] = tested on: Saccharomyces cerevisiae BY4741 SeMeCo community; assay: z-score of subpopulation abundance vs DMSO median, subpopulation auxotrophic for HLM; higher = larger share of this subpopulation than in DMSO controls; settings: 10 µM; 24 h; SM minimal medium; subpopulation (auxotrophy): HLM
# Summary of the method: as §1
# [13] = tested on: Saccharomyces cerevisiae BY4741 SeMeCo community; assay: z-score of subpopulation abundance vs DMSO median, subpopulation auxotrophic for HUM; higher = larger share of this subpopulation than in DMSO controls; settings: 10 µM; 24 h; SM minimal medium; subpopulation (auxotrophy): HUM
# Summary of the method: as §1
# [14] = tested on: Saccharomyces cerevisiae BY4741 SeMeCo community; assay: z-score of subpopulation abundance vs DMSO median, subpopulation auxotrophic for LUM; higher = larger share of this subpopulation than in DMSO controls; settings: 10 µM; 24 h; SM minimal medium; subpopulation (auxotrophy): LUM
# Summary of the method: as §1
# [15] = tested on: Saccharomyces cerevisiae BY4741 SeMeCo community; assay: z-score of subpopulation abundance vs DMSO median, subpopulation auxotrophic for HLUM; higher = larger share of this subpopulation than in DMSO controls; settings: 10 µM; 24 h; SM minimal medium; subpopulation (auxotrophy): HLUM
# Summary of the method: as §1
# [16] = tested on: Saccharomyces cerevisiae BY4741 SeMeCo community; assay: z-score of subpopulation abundance vs DMSO median, subpopulation auxotrophic for U; higher = larger share of this subpopulation than in DMSO controls; settings: 10 µM; 24 h; SM minimal medium; subpopulation (auxotrophy): U
# Summary of the method: as §1
Structure (SMILES),mean cell size [1],z-score of prototroph abundance [2],z-score of subpopulation abundance [3],z-score of subpopulation abundance [4],z-score of subpopulation abundance [5],z-score of subpopulation abundance [6],z-score of subpopulation abundance [7],z-score of subpopulation abundance [8],z-score of subpopulation abundance [9],z-score of subpopulation abundance [10],z-score of subpopulation abundance [11],z-score of subpopulation abundance [12],z-score of subpopulation abundance [13],z-score of subpopulation abundance [14],z-score of subpopulation abundance [15],z-score of subpopulation abundance [16]
CCCNCC(O)COc1ccccc1C(=O)CCc1ccccc1 (stereo unspecified) [Propafenone HCl],12.36 ± 0.1,0.15,-0.54,-0.52,-0.32,0.27,-0.15,0.58,0.94,-0.37,-0.61,-0.63,-0.3,0.61,0.05,
Nc1ccc(C(=O)O)c(O)c1 [4-Aminosalicylic acid],12 ± 0.19,2.23,0.78,-0.01,-3.37,0.62,0.06,-3.39,-2.19,0.08,-0.27,-0.9,-1.3,,-0.18,-3.36
CCCCC(F)(F)[C@@]1(O)CC[C@H]2[C@@H](CC(=O)[C@@H]2CCCCCCC(=O)O)O1 [Lubiprostone],12.6 ± 0.28,1.04,-1.05,-0.12,-0.53,-1.08,,-0.05,-0.29,-0.29,-0.93,-1.01,-1.08,-0.67,-0.37,0.27
Nc1cc(C(Cl)=C(Cl)Cl)c(S(N)(=O)=O)cc1S(N)(=O)=O [Clorsulon],12.46 ± 0.016,-0.96,0.16,0.76,0.95,-0.35,0.02,0.32,0.16,0.48,0.22,0.02,0.92,1.09,0.24,0.03
COc1ccccc1OCC(O)CN1CCN(CC(=O)Nc2c(C)cccc2C)CC1 (stereo unspecified) [Ranolazine 2HCl],12.35 ± 0.013,0.5,0.24,0.04,0.35,,-0.18,-0.09,-0.16,0.26,-0.68,-0.72,-0.12,-0.47,-0.5,-0.29
O=C(c1ccccc1)c1ccc2n1CCC2C(=O)O (stereo unspecified) [Ketorolac tromethamine salt],12.3 ± 0.19,,0.3,0.35,-0.75,-0.1,-0.41,-0.79,-0.28,-0.19,-0.16,-0.09,-0.75,-0.12,-0.11,-0.92
CO/N=C(\C(=O)N[C@@H]1C(=O)N2C(C(=O)OCOC(=O)C(C)(C)C)=C(/C=C\c3scnc3C)CS[C@H]12)c1csc(N)n1 [Cefditoren Pivoxil],12.3 ± 0.23,-0.6,1.38,0.56,0.07,1.47,1.45,,-0.06,,0.74,0.31,0.78,1.12,,
C[C@H]1c2cccc(O)c2C(O)=C2C(=O)[C@]3(O)C(O)=C(C(N)=O)C(=O)[C@@H](N(C)C)[C@@H]3[C@@H](O)[C@@H]21 [Doxycycline],,1.27,-0.26,,-0.52,-0.26,-0.76,-1.25,-1.44,-0.31,-0.24,-0.1,-1.21,-0.15,0.32,
CO[C@H]1O[C@@H]2O[C@@]3(C)CC[C@H]4[C@H](C)CC[C@@H]([C@H]1C)[C@@]24OO3 [Artemether],12.05 ± 0.027,1.17,-0.43,2.67,-0.14,-1.32,-2,0.26,-0.57,-0.28,-0.85,-0.27,-0.53,-0.58,0.11,0.63
CC(N)C12CC3CC(CC(C3)C1)C2 (stereo unspecified) [Rimantadine],12.5 ± 0.14,-1.12,0.04,0.34,0.71,0.09,,1.15,1.1,-0.19,0.68,0.47,0.67,0.08,-0.32,0.97
COc1ccc2cc(C(=O)O)ccc2c1 [6-Methoxy-2-naphthoic acid],13.4 ± 0.15,2.36,0.27,2.01,-1.63,-1.51,0.22,-0.63,-3.74,,0.62,3.71,-1.83,,1.63,-1.91
Nc1nc(O)c2ncn(CCC(CO)CO)c2n1 [Penciclovir],12.4 ± 0.4,-0.05,-0.31,,0.58,-0.19,0.31,,0.66,-0.26,-0.33,-0.62,0.59,-0.73,-0.97,0.53
C=CC[N+]1([C@H]2C[C@H]3[C@@H]4CC[C@H]5C[C@H](O)[C@@H](N6CCOCC6)C[C@]5(C)[C@H]4CC[C@]3(C)[C@H]2OC(C)=O)CCCC1 [Rocuronium Bromide],12.44 ± 0.065,,0.67,,-0.06,-0.17,-0.59,-0.39,-0.71,-0.71,0,-0.65,-1.09,,-0.49,-0.5
CC1=CC[C@@](O)(C(C)C)CC1 [Terpinen-4-ol],12.39 ± 0.073,-0.41,0.37,-0.04,0.74,-0.03,,,0.26,-0.57,0.05,0.54,-0.35,0.2,,0.8
